CXXC DNA block: qHTS Fluorescence Polarization Assay for Inhibitors of MLL CXXC domain - DNA interaction | MLL-CXXC / FITC-HOXA9 DNA fluorescence polarization | Histone-lysine N-methyltransferase 2A (Homo sapiens), Q03164 | AID 2662, 2010 | 0.037% of 290,000 active | Potency, µM (titrated, usually from 115 µM), without a hit: at the top dose activity change, negative = inhibition, actives largely listed as inhibitors; active means well fitted inhibition curve with a large enough effect in the polarisation, with a control signal flat, not every such curve was filed as active; inconclusive means small, poorly fitted or top-dose-only effect, or effect the other way, or a change in a side signal; inactive means no such curve, though single readings can be large or run the other way; the % refers to the polarisation; further: potency means the concentration at half of the fitted maximal effect
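Steps: dispense CXXC domain solution (7 uM) → pin compounds or unlabeled HOX-A9 DNA control → 5 min ambient → add FLSN-HOX-A9 solution (50 nM) → spin → 30 min ambient → fluorescence polarization. Tris pH 7.5/NaCl/DTT/BSA buffer.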
Menin MLL FP FL: qHTS Assay for Inhibitors Targeting the Menin-MLL Interaction in MLL Related Leukemias: Competition With Fluorescein Labeled MLL-derived Peptide; AID 1766, 2009; 290,000 tested, under 10 active; FP activity change, % at 61.4 µM; Fluorescence polarization, fluorescein-MLL peptide displacement from menin; active means well fitted curve in the direction sought with a large enough effect in the polarisation, not every such curve was filed as active; inconclusive means small, poorly fitted or top-dose-only effect, or effect the other way, or a change in a side signal; inactive means no such curve, though single readings can be large or run the other way; the % refers to the polarisation; further: % of control where 0% means no effect
ClpP mod: qHTS Assay for Activators of ClpP | purified B. subtilis ClpP, FRET peptide cleavage, 20 min | ATP-dependent Clp protease proteolytic subunit (Bacillus subtilis (strain 168)), P80244 | 1.9% of 340,000 active | Potency, µM (top dose mostly 57.5 µM), inactives show top-dose activity change, negative = active; active means well fitted falling curve with a large enough effect; inconclusive means small, poorly fitted or top-dose-only effect; inactive means no such curve, though single readings can be large or run the other way; further: potency means the concentration at half of the fitted maximal effect; the source files actives as falling curves though it sought activators and does not explain the sign; nearly all actives have a fitted effect of over 65% in size
Target sequence (P80244 whole entry, looked up): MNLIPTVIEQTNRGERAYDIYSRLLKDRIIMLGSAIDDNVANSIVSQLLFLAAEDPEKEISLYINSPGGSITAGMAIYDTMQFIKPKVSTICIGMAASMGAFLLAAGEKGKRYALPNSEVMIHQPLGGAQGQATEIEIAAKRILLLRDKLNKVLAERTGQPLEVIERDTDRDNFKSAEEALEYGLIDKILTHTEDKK
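Buffer: 100 mM Tris/HCl pH8, 100 mM KCl, 0.05% low protease BSA, 2.5% glycerol, 0.01% Tween-20. ClpP 10 microg/mL final; 20 min RT; delta FRET normalized to ADEP and DMSO controls.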
Menin-MLL TR inh: qHTS Assay for Inhibitors Targeting the Menin-MLL Interaction in MLL Related Leukemias: Competition With Texas Red Labeled MLL-derived Mutant Peptide | 0.23% of 270,000 active | Menin + Texas Red MLL mutant peptide, fluorescence polarization | Potency, µM (titrated, usually from 61.6 µM), without a hit: at the highest dose FP activity change, negative = inhibition, usual class: inhibitors; active means well fitted inhibition curve with a large enough effect in the polarisation, with a control signal flat, not every such curve was filed as active; inconclusive means small, poorly fitted or top-dose-only effect, or effect the other way, or a change in a side signal; inactive means no such curve, though single readings can be large or run the other way; the % refers to the polarisation; further: potency means the concentration at half of the fitted maximal effect; % of control where 0% means no effect
p53 reactivation: qHTS assay for re-activators of p53 using a Luc reporter. Potency, µM (highest dose often 92.2 µM), without a hit: at the highest dose activity change, positive = activation, most hits filed as activators. AID 504706, 2011. 0.063% of 320,000 active. H1299 p53-A138V BP100-luciferase reporter, luminescence, 24 h; active means well fitted activation curve with a large enough effect; inconclusive means small, poorly fitted or top-dose-only effect; inactive means no such curve, though single readings can be large or run the other way; further: potency means the concentration at half of the fitted maximal effect; % of control where 0% means no effect; nearly all actives have a fitted effect of over 45% in size
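H1299 (p53-null), stable ts p53-A138V + BP100-Luc; 1000 cells/well, Opti-MEM/10% FBS; cpd 4 pt, 1:5; 24 h, 37 deg C, 5% CO2; detection reagent 10 min RT; luminescence.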
Active calls of the source: *; u = inconclusive; x = no result shown; ! = not confirmed by another sample; [ ] = another dose, or the depositor's remark. The entries come from a sample that favours hits as a whole.

SMILES | CXXC DNA block | Menin MLL FP FL | ClpP mod | Menin-MLL TR inh | p53 reactivation
FC(F)(F)c1cc(-c2ccco2)nc2ncnn12 | 0% | 2 | 28µM* | 2% | 13%
CCCCN(C)CCNC(=O)c1c2c(nc3ccccc13)C(=O)N(C1CCCCC1)C2 | x | x | -30% | x | x
CCOC(=O)c1[nH]c2ccc(OC)cc2c1NC(=O)CN1CCc2ccccc2C1 | -1% | -2 | 16µM* | u | -8%
Cc1cc2nccc(C)c2cc1C | x | x | -12% | x | x
C=C1C=C(C)n2ncc(C(=O)Nc3ccc(F)cc3F)c2N1 | x | x | -3% | x | x
CCOc1ccc(NC(=O)CCNC(=O)Cn2ccc3ccccc3c2=O)cc1 | -4% | -6 | 32µM* | 6% | -6%
COc1ccccc1-c1sc2ccccc2c1-c1ccc(OCCN2CCCCC2)cc1 | x | x | 32µM* | x | -7%
Cc1cc(C)c2c(n1)NCCC2 | x | x | 4% | x | x
FCCCOc1ccc(-c2nccc(-c3ccc(Cl)cc3)n2)cc1 | -10% | -2 | -8% | 26% | 5%
C=CCNC(=O)CSc1ncc2c(n1)-c1c(csc1SC)CC2 | -5% | 0 | 32µM* | x | -6%
Cc1ccc(-n2c(=O)[nH]c3c(C(N)=O)nc(C(C)C)nc32)cc1 | -7% | 5 | x | u | 15%
COc1ccc(-c2noc(CNC(=O)c3ccccc3Br)n2)cc1 | x | x | 1% | x | x
O=C(Nc1sc2c(c1-c1nc3ccccc3[nH]1)CCCC2)C1CCCC1 | -2% | 9 | 10µM* | u | u
CC(=O)Nc1ccc(-n2cc3c(c2-c2ccc(C)cc2)c(=O)n(C)c(=O)n3C)cc1 | x | x | 20µM* | x | x
Cc1nc(N2CCN(S(=O)(=O)c3ccccc3)CC2)c2cc(-c3ccccc3)sc2n1 | 17% | 1 | 28µM* | -2% | 8%
CCOc1cccc(C2C=C(c3ccc4c(c3)OCO4)NC(c3ccccc3Cl)N2)c1O (stereo not given) | x | x | 2% | x | x
COC(=O)[C@H](Cc1ccccc1)NC(=O)O[C@@H]1C(=O)c2ccc(OC)cc2O[C@H]1c1cccc(C(F)(F)F)c1 | x | -1 | x | -12% | x
O=C(c1cc(-c2ccccc2)nc2ccccc12)N1N=C(C(F)F)CC1(O)C(F)F (stereo not given) | -4% | 5 | -8% | u | -3%
CCOc1ccc(C2CC(=O)Nc3nc(SCc4ccccc4C)[nH]c(=O)c32)cc1OC (stereo not given) | x | x | -14% | x | x
CCOc1ccccc1CNC(=O)c1cc2oc3ccccc3c2n1CC | -18% | 2 | 32µM*! | 8% | 1%
COc1ccccc1-c1cc(C2CC2)nc(N)c1C#N | 0% | 2 | 28µM* | -21% | 3%
COCCn1c(=O)[nH]c2cc(C(=O)OC)ccc2c1=O | u | 4 | 28µM* | 18% | -2%
CCN(CC)CCCNC(=O)c1c2c(nc3ccccc13)C(=O)N(C1CCCCC1)C2 | x | x | 14µM* | x | x
CCN(CC)c1ccc(NC(=O)c2ccccc2F)cc1 | -2% | -1 | -1% | -4% | 40µM*
COC(=O)c1[nH]c2ccc(F)cc2c1NC(=O)CCN1CC(C)OC(C)C1 (stereo not given) | -6% | 0 | 16µM* | -5% | -31%
SMILES | CXXC DNA block | Menin MLL FP FL | ClpP mod | Menin-MLL TR inh | p53 reactivation
CNc1nc(Cl)nc2c1ncn2-c1ccccc1 | x | x | 1% | x | x
Cc1c(-c2ccccc2)[nH]n2c(=O)c3c(nc12)CCCC3 | 4% | 3 | 25µM* | 1% | u
Cc1ccc(C)c2[nH]c(=O)c(C(c3nnnn3CCc3ccccc3)N3CCOCC3)cc12 (stereo not given) | -2% | 2 | 28µM* | -12% | -6%
CCN(CC)CCCCn1c(-c2ccccc2)nc2c(N(CCOC)CCOC)nc(C)nc21 | x | -3 | x | -2% | x
CCOc1ccccc1-c1cc(-c2ccccc2)nc2c1c(=O)n(C)c(=O)n2C | 2% | 3 | 32µM* | -4% | 2%
CCCCOC(=O)CSCC(=O)N1N=C(c2cccs2)CC1c1ccc(F)cc1 (stereo not given) | -5% | 3 | 14µM* | -8% | 2%
COC(=O)c1cc(OC)c(OC)cc1NC(=O)CC1CCCCC1 | 1% | -1 | 28µM* | -19% | 2%
CCOCCCNC(=S)NCCCNc1nc2cc3c(cc2cc1C#N)OCO3 | -1% | 0 | 10µM* | 2% | -2%
COc1ccc(C(NC(=O)C2CCCCC2)c2c(O)ccc3ccccc23)cc1 (stereo not given) | 6% | 9 | 25µM* | u | 3%
O=C(O[C@H]1[C@H](Cc2ccccc2)NS(=O)(=O)[C@H]2C[C@@H]3C=C[C@]12O3)c1ccccc1Br | x | x | 2% | x | x
O=C(CCc1nc2sc3c(c2c(=O)[nH]1)CCCC3)NCCOc1ccccc1 | x | x | 16% | x | 4%
O=S(=O)(c1ccc(-c2cnc(C3CC3)o2)cc1)N1CCN(c2ccccc2F)CC1 | x | x | 28µM* | x | x
O=C1Nc2ccc(S(=O)(=O)NCCCO)c3cccc1c23 | 22% | 1 | 5% | 6% | x
Cc1c(C)c2c(c(C)c1O)CCC(C)(COc1ccc(Cc3sc(=O)[nH]c3O)cc1)O2 (stereo not given) | x | 0 | x | u | x
Cc1cc2oc(=O)cc(-c3ccccc3)c2c(C)c1-c1ccoc1 | x | -4[94.6 µM] | x | 6%[94.6 µM] | x
CC1CCN(C(=O)COC(=O)c2n[nH]c3ccccc23)CC1 | -6% | 2 | 28µM* | u | u
COC(=O)C1=C(C)NC(C)=C(C(=O)OC)C1c1ccc(-c2cccc(Cl)c2Cl)o1 | 10% | 0 | 25µM* | -2% | -15%
Cc1cnc(NC(=O)c2ccc(OCC3CCCO3)cc2)s1 (stereo not given) | 5% | 3 | x | 3% | -9%
O=S(=O)(c1ccccc1C(F)(F)F)N1CCN(c2nc(-c3cccs3)nc3ccccc23)CC1 | x | x | 4% | x | x
Nc1ccn([C@@H]2O[C@H](CO)[C@H](O)C2(F)F)c(=O)n1 | -8% | 1 | x | -4% | x
CCC1CCc2c(sc(NC(=O)C3c4ccccc4Oc4ccccc43)c2C(N)=O)C1 (stereo not given) | 17% | -2 | u | -20% | -3%
COc1ccc(-c2ccc(CCC(=O)O)n2CC(C)C)cc1 | -8% | u | 32µM* | 6% | -2%
Cc1cccc(/C=C\c2ccccc2)n1 | x | u | x | 1%[24.8 µM] | x
COc1cccc(CNC(=O)c2ccccc2N)c1 | 2% | 4 | 5.6µM* | -28% | 9%
O=C(Nc1cccc(O)c1)C1CCCN1C(=O)OCc1ccccc1 (stereo not given) | -4% | -2 | 28µM* | 13% | -11%
COc1ccc(-c2sc3ccccc3c2-c2ccc(OCCN3CCCCC3)cc2)cc1 | x | x | 28µM* | x | -6%
CCCCC[C@H](O)/C=C/C=C\C/C=C\CCCCCCC(=O)O | x | -3 | x | 3% | x
